“And” between values parts separate entries of the source, which are not always exact repeats. Equal entries are not always repeated. This is part of a sample that, as a whole, favours compounds with a hit. Of some 83,000 tested, about 20% had one in any assay.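 Note: values are percent growth. 100 is the growth of untreated cells, values between 100 and 0 indicate rising inhibition; between -100 and 0 indicates cell death.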 The source made the active and inactive calls. How the source made its calls: active means growth percent below 10; inactive means the rest.
Test system: HL-60(TB) leukemia
Assay: NCI-60 one-dose screen, 48 h (100 = growth as untreated, 0 = no growth, -100 = all killed)
Conditions: 10 µM unless noted

Row | SMILES | growth
1 | Cn1cc(-c2csc(-c3c[nH]c4ccc(Br)cc34)n2)c2cnccc21 | -56.6% (active)
2 | O=C(/C=C/c1cn(-c2ccccc2)nc1-c1ccc([N+](=O)[O-])cc1)c1ccc(Cl)cc1 | 69.1% (inactive)
3 | C=C(CNCCc1ccc(O)cc1)[C@@H]1CC[C@]2(CO)CC[C@]3(C)[C@H](CC[C@@H]4[C@@]5(C)CCC(NCCO)C(C)(C)[C@@H]5CC[C@]43C)[C@@H]12 (stereo not given in full) | -46.4% (active)
4 | O=C(OCCBr)c1ccc(Cl)c([N+](=O)[O-])c1 | 81.7% (inactive)
5 | O=C(Nc1nn(-c2ccc(Cl)cc2Cl)nc1-c1ccccc1)c1ccccc1 | 83.8% (inactive)
6 | O=C(O)c1cc(=O)[nH]c(=O)[nH]1 | 109% (inactive) and 106% (inactive)
7 | O=C(NCCc1ccc(O)c(O)c1)C12CC3CC(CC(C3)C1)C2 | 57% (inactive)
8 | COc1ccc(C(CC(=O)c2ccc3c(c2)OCO3)C(=O)O)cc1OC (stereo not given) | 101% (inactive) and 99.7% (inactive)
9 | COC(=O)/C(CCC=C(C)C)=C1\[C@@H](OC(C)=O)C[C@@]2(C)[C@H]1C[C@@H](O)[C@H]1[C@@]3(C)CC[C@H](NC(=O)c4cnccn4)[C@@H](C)[C@@H]3CC[C@@]12C | 99.5% (inactive)
10 | CCCCCn1sc(=O)n(Cc2ccc(CNC(=O)OCc3ccc4cccc(O)c4n3)cc2)c1=O | -13.5% (active)
11 | O=c1oc2ccccc2cc1C1=NN=C(SCc2ccccc2)SC1 | 102% (inactive)
12 | Cc1oc2ncnc(Nc3ccccc3)c2c1C(=O)NCCO | 64.9% (inactive)
13 | CC(C)(C)n1cc(-c2ccnc(NCCCNS(=O)(=O)c3ccccc3)c2)c(-c2ccccc2)n1 | 38.5% (inactive)
14 | CCc1n(Cc2ccc3ccccc3c2)cc[n+]1Cc1ccc2ccccc2c1 | -54% (active)
15 | N#CC1=C(N)Oc2c(sc3c(Br)cccc23)C1c1ccc(F)cc1 (stereo not given) | -25.6% (active)
16 | OCCNc1nc(NCCO)nc(Nc2ccc(C3=NN(c4ccc(Cl)cc4)C(c4ccc(Cl)cc4)C3)cc2)n1 (stereo not given) | 46.2% (inactive)
17 | O=C(Nc1nc2ccc(S(=O)(=O)Nc3ccc(C4(C(F)(F)F)CC4)cc3)cc2[nH]1)c1cnccn1 | -12.2% (active)
18 | CCCCCCCCCCCCCCCc1cc(O)ccc1N | -45.5% (active) and -6.54% (active)
19 | CC1=CC(=C(c2ccc(N)cc2)c2ccc(N)cc2)C=CC1=N | -13.5% (active) and 47.8% (inactive)
20 | CCN(CC)c1ccc(NC(C(=O)c2ccccc2)c2ccccc2)cc1 (stereo not given) | 65.5% (inactive)

Row | SMILES | growth
21 | N#CC1c2ccccc2C=CN1C(=O)CCCl (stereo not given) | 65.5% (inactive)
22 | CC(=O)c1cc2c(N)c(C(=O)Nc3ccccc3)sc2nc1C | 55.6% (inactive)
23 | O=C1c2ccccc2C(=O)N1/N=C/c1ccc2c(c1)OCO2 | 88.1% (inactive)
24 | Cc1cccc(Cc2cnc(NC(=O)/C=C/c3ccco3)s2)c1 | -44.8% (active)
25 | CCCCCCCCCCCCCCCCCCNC(=S)N/N=C/c1ccc(OC)c(OC)c1 | 73.6% (inactive)
26 | CCN(CC)c1ccc2c(c1)Oc1nc(N)c(C#N)c(N)c1C2Sc1ccc(OC)cc1 (stereo not given) | -16.6% (active)
27 | Oc1ccc(/C=N/N=C2c3ccccc3-c3ccccc32)c(O)c1 | 71.7% (inactive)
28 | CC(=O)c1c(C)c2cnc(Nc3ccc(N4CCNCC4)cn3)nc2n(C2CCCC2)c1=O | 21.8% (inactive)
29 | COc1ccc2c(c1)[n+]([O-])c(C(=O)/C=C/C=C(\Cl)c1cc(OC)c(OC)c(OC)c1)c(C)[n+]2[O-] | 107% (inactive)
30 | CCN1C(=O)N(c2ccccc2)C2NN=c3s/c(=C4\C(=O)N(C(C)C)c5ccccc54)c(=O)n3C21 (stereo not given) | -16.1% (active)
31 | CCOc1ccc(N(C)c2ccc(/C=C/C3=[N+](C)c4ccccc4C3(C)C)cc2)cc1 | -43.5% (active)
32 | CCOc1ccc(NC(=O)CSc2oc(-c3ccccc3)nc2S(=O)(=O)c2ccc(F)cc2)cc1 | 65.2% (inactive)
33 | CC(=O)Nc1ccc(OC(C)=O)cc1 | -9.02% (active) and 104% (inactive)
34 | O=[N+]([O-])c1ccc(Nc2nc(NCCN3CCOCC3)ncc2[N+](=O)[O-])cc1 | 102% (inactive)
35 | COC1C[C@H](O[C@@H]2C[C@H](O[C@@H]3C[C@H](O[C@@H]4C(=O)c5c(cc6cc(O[C@H]7C[C@@H](O[C@H]8C[C@@H](O)[C@H](O)C(C)O8)[C@H](O)C(C)O7)c(C)c(O)c6c5O)C[C@H]4C(OC)C(=O)[C@@H](O)[C@@H](C)O)OC(C)[C@H]3O)OC(C)[C@@H]2O)OC(C)[C@@H]1O (stereo not given in full) | -0.253% (active)
36 | O=C(Nc1ccc(Nc2ccncc2)cc1)c1ccc(Nc2ccnc3ccc([N+](=O)[O-])cc23)cc1[N+](=O)[O-] | 88.8% (inactive)
37 | CCN(CC)c1cc(C)c2cc(NC(=O)c3cccc(OC)c3)ccc2n1 | 84.7% (inactive)
38 | Cc1nnc(NS(=O)(=O)c2ccc(N=Nc3ccc(N)nc3N)cc2)s1 | 98.4% (inactive) and 98.2% (inactive)
39 | CCOC(=O)c1cn2ncnc(Oc3ccc(NC(=O)NCCN4CCOCC4)c(Cl)c3)c2c1C | 101% (inactive)
40 | Cn1cc(-c2cnc3ccc(NC(=O)Nc4ccc(F)c(Br)c4)cc3n2)cn1 | 13.5% (inactive)

Source: PubChem BioAssay (NCI)
